Measured values as given in PubChem BioAssay (EPA / NIEHS).
Records with an inconclusive call do not appear. Active and inactive are the calls of the source. The calls were made as follows: active = hit-call score of the fitted dose curve at least 0.9, where 1 is the maximum; inconclusive = response in the unintended direction; inactive = score below 0.9.

What was measured:
[1] = target: human Serotonin, 5-Hydroxytryptamine Receptor 7 (5HT7), HTR7 (gene 3363) (UniProt P34969); assay: NVS_GPCR_h5HT7: NovaScreen (NVS) G Protein-Coupled Receptor Assay for human Serotonin, 5-Hydroxytryptamine Receptor 7 (5HT7) (AID 2283255);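 also: hits reduce specific radioligand binding relative to DMSO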
Chain of human Serotonin, 5-Hydroxytryptamine Receptor 7 (5HT7), HTR7 (gene 3363) (P34969 whole entry, looked up): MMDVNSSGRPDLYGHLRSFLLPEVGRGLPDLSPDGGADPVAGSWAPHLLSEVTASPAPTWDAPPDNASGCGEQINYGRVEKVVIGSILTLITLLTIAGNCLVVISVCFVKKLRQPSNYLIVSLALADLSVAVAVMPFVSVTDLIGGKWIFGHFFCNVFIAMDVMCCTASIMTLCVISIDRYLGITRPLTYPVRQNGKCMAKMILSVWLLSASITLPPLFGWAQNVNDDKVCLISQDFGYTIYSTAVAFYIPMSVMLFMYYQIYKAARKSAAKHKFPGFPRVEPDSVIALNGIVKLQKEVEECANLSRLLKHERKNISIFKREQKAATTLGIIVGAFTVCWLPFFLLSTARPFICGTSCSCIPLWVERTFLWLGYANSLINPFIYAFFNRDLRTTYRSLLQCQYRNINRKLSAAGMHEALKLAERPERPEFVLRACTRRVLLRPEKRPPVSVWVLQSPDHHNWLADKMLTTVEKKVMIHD
Method: (§1) NVS_GPCR_h5HT7 is a biochemical, single-readout assay that uses extracted gene-proteins from CHO in a cell-free assay. Measurements were taken 1 hour after chemical dosing in a 96-well plate.NVS_GPCR_h5HT7 is one of one assay component(s) measured or calculated from the NVS_GPCR_h5HT7 assay. It is designed to make measurements of radioligand binding, a form of binding reporter, as detected with scintillation counting signals by Filter-based radiodetection technology.Data from the assay component NVS_GPCR_h5HT7 was analyzed into 1 assay endpoint. This assay endpoint, NVS_GPCR_h5HT7, was analyzed in the positive analysis fitting direction relative to DMSO as the negative control and baseline of activity. Using a type of binding reporter, loss-of-signal activity can be used to understand changes in the binding as they relate to the gene HTR7. Furthermore, this assay endpoint can be referred to as a primary readout, because the performed assay has only produced 1 assay endpoint. To generalize the intended target to other relatable targets, this assay endpoint is annotated to the gpcr intended target family, where the subfamily is rhodopsin-like receptor.
(§2) Binding assays used specific radioligands (tritiated, iodinated) with non-radioactive competitive displacement ligands in agonist or antagonist protocols (as indicated) and various reference compounds and inhibitors to titrate specific binding to receptors and transporters. Most enzyme assays (CYPs, kinases, phosphatases, proteases, HDACs) used recombinant protein and specific substrates (fluorescence mostly, some colorimetric and radioactive) and inhibitors, followed by a biochemical separation of substrate and product. All assays for the biochemical HTS were initially run in duplicate at a single concentration (10 uM for CYP450 assays and 25 uM for all others). […] Each assay was run with positive and negative controls, and concurrent controls on every plate. The follow-up (secondary) screen tested active chemical-pairs in concentration series, as well as a few additional assays not tested in the primary screen, some selected negative inactives, and several cases re-run in the concentration series for confirmatory purposes.

[2] = target: human Adrenergic, Beta 3 Receptor (Adrb3), ADRB3 (gene 155) (UniProt P13945); assay: NVS_GPCR_hAdrb3: NovaScreen (NVS) G Protein-Coupled Receptor Assay for human Adrenergic, Beta 3 Receptor (Adrb3) (AID 2283262)
Chain of human Adrenergic, Beta 3 Receptor (Adrb3), ADRB3 (gene 155) (P13945 whole entry, looked up): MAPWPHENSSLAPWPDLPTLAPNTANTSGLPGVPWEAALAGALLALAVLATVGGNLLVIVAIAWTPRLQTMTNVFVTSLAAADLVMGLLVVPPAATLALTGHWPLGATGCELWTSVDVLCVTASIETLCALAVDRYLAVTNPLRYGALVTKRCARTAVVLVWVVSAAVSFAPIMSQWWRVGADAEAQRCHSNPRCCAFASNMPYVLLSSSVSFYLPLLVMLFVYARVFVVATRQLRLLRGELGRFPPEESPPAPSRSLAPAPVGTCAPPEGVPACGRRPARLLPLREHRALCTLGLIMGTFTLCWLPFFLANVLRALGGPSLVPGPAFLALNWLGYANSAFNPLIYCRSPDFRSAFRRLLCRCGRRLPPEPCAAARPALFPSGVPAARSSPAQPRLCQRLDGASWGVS
Method: as §1, with “NVS_GPCR_hAdrb3” for “NVS_GPCR_h5HT7”, “SK-N-MC pretreated with isoproteronol and 8-bromo-cAMP” for “CHO”, “48-well plate.NVS_GPCR_hAdrb3” for “96-well plate.NVS_GPCR_h5HT7”, “NVS_GPCR_hAdrb3,” for “NVS_GPCR_h5HT7,”, “ADRB3.” for “HTR7.”
as §2

[3] = target: Type-1 angiotensin II receptor (Homo sapiens) (UniProt P30556); assay: NVS_GPCR_hAT1: NovaScreen (NVS) G Protein-Coupled Receptor Assay for human Angiotensin II receptor type 1 (AT1) (AID 2283263)
Chain of Type-1 angiotensin II receptor (Homo sapiens) (P30556 whole entry, looked up): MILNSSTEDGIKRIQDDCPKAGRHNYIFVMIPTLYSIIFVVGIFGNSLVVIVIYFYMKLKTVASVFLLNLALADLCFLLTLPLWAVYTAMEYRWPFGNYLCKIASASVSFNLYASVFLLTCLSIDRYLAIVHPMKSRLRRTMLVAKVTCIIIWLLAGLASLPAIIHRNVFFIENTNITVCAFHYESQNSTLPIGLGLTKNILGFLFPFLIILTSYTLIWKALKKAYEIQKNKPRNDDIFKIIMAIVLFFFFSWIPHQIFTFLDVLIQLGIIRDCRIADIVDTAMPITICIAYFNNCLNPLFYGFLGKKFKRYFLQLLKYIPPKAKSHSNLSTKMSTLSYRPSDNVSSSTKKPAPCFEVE
Procedure, shortened: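 Hits from a 25 uM duplicate screen (threshold e.g. 30% inhibition) were run in concentration-response with 50 uM top concentration. Displacement of specific radioligand from KAN-TS membrane preparations measured after 3 h by filter scintillation, DMSO as baseline.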

[4] = target: human Adrenergic, Beta 1 Receptor (Adrb1), ADRB1 (gene 153) (UniProt P08588); assay: NVS_GPCR_hAdrb1: NovaScreen (NVS) G Protein-Coupled Receptor Assay for human Adrenergic, Beta 1 Receptor (Adrb1) (AID 2283258)
Chain of human Adrenergic, Beta 1 Receptor (Adrb1), ADRB1 (gene 153) (P08588 whole entry, looked up): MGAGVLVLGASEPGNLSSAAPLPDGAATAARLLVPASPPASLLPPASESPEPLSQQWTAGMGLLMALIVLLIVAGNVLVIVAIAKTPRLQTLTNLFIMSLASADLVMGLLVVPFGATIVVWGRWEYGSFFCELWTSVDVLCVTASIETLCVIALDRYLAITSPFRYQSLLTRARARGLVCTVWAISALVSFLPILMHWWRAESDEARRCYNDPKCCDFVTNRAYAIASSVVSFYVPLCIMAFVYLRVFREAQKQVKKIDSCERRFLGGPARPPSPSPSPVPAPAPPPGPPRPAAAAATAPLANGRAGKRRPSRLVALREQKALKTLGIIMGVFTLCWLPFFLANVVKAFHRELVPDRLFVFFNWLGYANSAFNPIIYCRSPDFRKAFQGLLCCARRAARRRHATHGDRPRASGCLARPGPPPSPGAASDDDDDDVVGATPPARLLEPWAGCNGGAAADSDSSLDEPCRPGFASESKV
Procedure, shortened: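 Membranes/protein extracted from human neuroepithelioma cells, radioligand competition binding read by filtration and scintillation 2 h post-dose. Single 25 uM duplicate screen, then concentration-response follow-up; DMSO as negative control.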

[5] = target: human Adenosine A1 Receptor (AdoRA1), ADORA1 (gene 134) (UniProt P30542); assay: NVS_GPCR_hAdoRA1: NovaScreen (NVS) G Protein-Coupled Receptor Assay for human Adenosine A1 Receptor (AdoRA1) (AID 2283254)
Chain of human Adenosine A1 Receptor (AdoRA1), ADORA1 (gene 134) (P30542 whole entry, looked up): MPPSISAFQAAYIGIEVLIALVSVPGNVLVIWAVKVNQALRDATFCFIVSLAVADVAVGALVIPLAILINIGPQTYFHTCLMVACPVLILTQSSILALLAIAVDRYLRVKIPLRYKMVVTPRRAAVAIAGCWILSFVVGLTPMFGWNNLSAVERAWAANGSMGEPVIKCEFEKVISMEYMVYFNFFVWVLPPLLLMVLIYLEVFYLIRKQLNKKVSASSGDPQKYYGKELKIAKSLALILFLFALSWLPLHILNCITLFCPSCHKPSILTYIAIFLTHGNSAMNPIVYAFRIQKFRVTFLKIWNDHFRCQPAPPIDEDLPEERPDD
Procedure, shortened: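 Hum. cortical membranes + radioligand, cmpd 1 h; filtration, scintillation count. Readout = decrease vs DMSO. Primary 25 uM dup; hits → conc. series.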

[6] = target: human Adenosine A2a Receptor (AdoRA2a), ADORA2A (gene 135) (UniProt P29274); assay: NVS_GPCR_hAdoRA2a: NovaScreen (NVS) G Protein-Coupled Receptor Assay for human Adenosine A2a Receptor (AdoRA2a) (AID 2283256)
Chain of human Adenosine A2a Receptor (AdoRA2a), ADORA2A (gene 135) (P29274 whole entry, looked up): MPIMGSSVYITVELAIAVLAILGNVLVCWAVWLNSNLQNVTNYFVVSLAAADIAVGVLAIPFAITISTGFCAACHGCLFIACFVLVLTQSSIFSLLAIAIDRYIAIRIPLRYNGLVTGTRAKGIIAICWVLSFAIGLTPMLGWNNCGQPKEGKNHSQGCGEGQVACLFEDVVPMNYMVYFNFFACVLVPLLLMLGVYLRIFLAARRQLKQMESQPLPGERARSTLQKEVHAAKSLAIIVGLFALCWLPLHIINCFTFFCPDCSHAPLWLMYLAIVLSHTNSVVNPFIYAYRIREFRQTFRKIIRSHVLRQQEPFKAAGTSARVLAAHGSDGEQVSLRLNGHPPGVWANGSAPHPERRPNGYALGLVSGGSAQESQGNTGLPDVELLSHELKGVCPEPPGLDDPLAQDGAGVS
Procedure, shortened: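 HEK293-derived receptor preparation, radioligand displacement, 1.5 h, filtration + scintillation read. Loss of bound signal scored vs DMSO. Single-point 25 uM in duplicate first, then concentration-response for actives.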

[7] = target: human Adrenergic, Alpha 2A Receptor (Adra2A), ADRA2A (gene 150) (UniProt P08913); assay: NVS_GPCR_hAdra2A: NovaScreen (NVS) G Protein-Coupled Receptor Assay for human Adrenergic, Alpha 2A Receptor (Adra2A) (AID 2283257)
Chain of human Adrenergic, Alpha 2A Receptor (Adra2A), ADRA2A (gene 150) (P08913 whole entry, looked up): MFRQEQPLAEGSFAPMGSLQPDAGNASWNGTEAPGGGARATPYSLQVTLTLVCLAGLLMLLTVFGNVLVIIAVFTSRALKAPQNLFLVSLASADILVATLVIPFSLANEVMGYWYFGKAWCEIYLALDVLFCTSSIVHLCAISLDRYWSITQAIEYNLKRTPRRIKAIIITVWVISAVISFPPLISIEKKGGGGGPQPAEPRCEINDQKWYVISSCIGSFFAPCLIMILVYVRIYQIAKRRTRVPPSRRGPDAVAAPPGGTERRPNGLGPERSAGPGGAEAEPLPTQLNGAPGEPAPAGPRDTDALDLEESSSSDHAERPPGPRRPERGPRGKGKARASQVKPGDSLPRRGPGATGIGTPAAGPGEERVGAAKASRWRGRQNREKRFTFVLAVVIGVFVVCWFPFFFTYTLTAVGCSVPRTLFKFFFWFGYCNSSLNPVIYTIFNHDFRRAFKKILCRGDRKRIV
Method: as §1, with “NVS_GPCR_hAdra2A” for “NVS_GPCR_h5HT7”, “HT29” for “CHO”, “48-well plate.NVS_GPCR_hAdra2A” for “96-well plate.NVS_GPCR_h5HT7”, “NVS_GPCR_hAdra2A,” for “NVS_GPCR_h5HT7,”, “ADRA2A.” for “HTR7.”
as §2

[8] = target: Beta-2 adrenergic receptor (Homo sapiens) (UniProt P07550); assay: NVS_GPCR_hAdrb2: NovaScreen (NVS) G Protein-Coupled Receptor Assay for human Adrenergic, Beta 2 Receptor (Adrb2) (AID 2283261)
Chain of Beta-2 adrenergic receptor (Homo sapiens) (P07550 whole entry, looked up): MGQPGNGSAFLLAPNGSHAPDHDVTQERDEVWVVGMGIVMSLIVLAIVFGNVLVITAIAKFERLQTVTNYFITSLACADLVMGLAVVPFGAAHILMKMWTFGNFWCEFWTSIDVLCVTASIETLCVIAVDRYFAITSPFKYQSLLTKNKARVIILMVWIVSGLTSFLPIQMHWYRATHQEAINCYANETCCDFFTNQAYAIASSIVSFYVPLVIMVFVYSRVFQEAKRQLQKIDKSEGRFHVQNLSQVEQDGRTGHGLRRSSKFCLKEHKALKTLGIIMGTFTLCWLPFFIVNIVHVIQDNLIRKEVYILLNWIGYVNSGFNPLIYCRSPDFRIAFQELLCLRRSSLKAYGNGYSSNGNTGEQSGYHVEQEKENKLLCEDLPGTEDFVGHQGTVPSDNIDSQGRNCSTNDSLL
Procedure, shortened: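 Compounds screened in duplicate at 25 uM, then actives in concentration series. Human beta-2 receptor from CHO material, cell-free; radioligand displacement after 1 h measured by filtration and scintillation against DMSO baseline.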

[9] = target: human Dopamine Receptor D4.4 (DRD4.4), DRD4 (gene 1815) (UniProt P21917); assay: NVS_GPCR_hDRD4.4: NovaScreen (NVS) G Protein-Coupled Receptor Assay for human Dopamine Receptor D4.4 (DRD4.4) (AID 2283264)
Chain of human Dopamine Receptor D4.4 (DRD4.4), DRD4 (gene 1815) (P21917 whole entry, looked up): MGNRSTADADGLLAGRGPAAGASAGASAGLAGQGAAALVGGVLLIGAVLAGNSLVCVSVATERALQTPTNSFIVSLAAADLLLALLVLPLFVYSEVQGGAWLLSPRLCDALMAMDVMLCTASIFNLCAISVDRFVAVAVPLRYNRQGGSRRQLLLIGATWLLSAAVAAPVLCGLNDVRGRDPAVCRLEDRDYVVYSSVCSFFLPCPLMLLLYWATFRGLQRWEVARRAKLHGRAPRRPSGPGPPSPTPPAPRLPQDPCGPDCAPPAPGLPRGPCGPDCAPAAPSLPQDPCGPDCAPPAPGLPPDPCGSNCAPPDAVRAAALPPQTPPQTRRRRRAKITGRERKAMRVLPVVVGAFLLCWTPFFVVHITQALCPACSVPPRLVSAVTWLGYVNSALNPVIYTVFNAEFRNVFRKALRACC
Procedure, shortened: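 Filter-binding assay with a tritiated or iodinated ligand, cell-free receptor prepared from CHO, 1 hour. Loss of bound radioactivity versus DMSO; single 25 uM duplicate screen, then concentration-response for actives.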

[10] = target: human Adrenergic, Alpha 2c Receptor (Adra2C), ADRA2C (gene 152) (UniProt P18825); assay: NVS_GPCR_hAdra2C: NovaScreen (NVS) G Protein-Coupled Receptor Assay for human Adrenergic, Alpha 2c Receptor (Adra2C) (AID 2283259)
Chain of human Adrenergic, Alpha 2c Receptor (Adra2C), ADRA2C (gene 152) (P18825 whole entry, looked up): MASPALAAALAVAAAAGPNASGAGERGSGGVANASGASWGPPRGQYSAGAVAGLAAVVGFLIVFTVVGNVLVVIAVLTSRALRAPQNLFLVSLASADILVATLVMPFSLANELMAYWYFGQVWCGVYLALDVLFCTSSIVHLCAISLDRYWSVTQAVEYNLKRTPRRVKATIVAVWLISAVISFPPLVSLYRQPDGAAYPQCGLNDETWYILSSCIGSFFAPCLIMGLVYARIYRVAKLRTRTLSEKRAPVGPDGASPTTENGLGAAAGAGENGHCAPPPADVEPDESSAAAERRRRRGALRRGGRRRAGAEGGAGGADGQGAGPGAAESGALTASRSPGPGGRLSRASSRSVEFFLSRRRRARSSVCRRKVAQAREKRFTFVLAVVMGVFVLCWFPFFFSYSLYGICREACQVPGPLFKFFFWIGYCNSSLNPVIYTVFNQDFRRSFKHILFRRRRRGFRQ
Procedure, shortened: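 Screened first in duplicate at 25 uM, with actives then run as concentration series. Membranes from Sf9 cells were exposed for 1 h, and displacement of radioligand was counted after filtration, using DMSO as baseline.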

CC(C)(C)c1ccccc1
outcome [1]: inactive

Cn1cnc2c1c(=O)[nH]c(=O)n2C
outcome [2]: inactive

CCc1cc(C2=C(C(=O)O)N(c3ccccc3C(F)(F)F)S(=O)(=O)c3ccccc32)cc2c1OCO2
AC50 [3]: 16.2 µM (active)

Cc1ccc(-c2cc(C(F)(F)F)nn2-c2ccc(S(N)(=O)=O)cc2)cc1
AC50 [4]: 4.96 µM (active)

Nc1nc(Cl)nc2c1ncn2[C@H]1C[C@H](O)[C@@H](CO)O1
AC50 [5]: 8.99 µM (active) | AC50 [6]: 13.1 µM (active)

CCc1nc(N)nc(N)c1-c1ccc(Cl)cc1
AC50 [1]: 4.76 µM (active) | AC50 [7]: 4.81 µM (active) | outcome [8]: inactive | AC50 [9]: 5.9 µM (active)

O=C(O)c1[nH]n(-c2ccc(S(=O)(=O)O)cc2)c(=O)c1N=Nc1ccc(S(=O)(=O)O)cc1
outcome [1]: inactive | outcome [10]: inactive | AC50 [9]: 16.5 µM (active)

O=Cc1ccccc1C=O
outcome [3]: inactive

C=CCCCCCCCCCCCC
outcome [5]: inactive

CC(C)c1cccc(C(C)C)c1
outcome [4]: inactive

CN(C)C(=O)NC1(c2ccccc2)CCN(CCC[C@]2(c3ccc(Cl)c(Cl)c3)CCCN(C(=O)c3ccccc3)C2)CC1
outcome [1]: inactive | outcome [2]: inactive | AC50 [9]: 6.25 µM (active)

CCCCCCCCCC[N+](C)(C)[O-]
outcome [2]: inactive

CCCCC(CC)COC(=O)CCCCCCCC(=O)OCC(CC)CCCC (stereo not given)
outcome [4]: inactive

COC(=O)[C@H]1[C@H]2C[C@@H]3c4[nH]c5cc(OC)ccc5c4CCN3C[C@H]2C[C@@H](OC(=O)c2cc(OC)c(OC)c(OC)c2)[C@@H]1OC
AC50 [8]: 12.1 µM (active)

COc1ccc(OC(F)(F)F)cc1CN[C@H]1CCCN[C@H]1c1ccccc1
AC50 [7]: 13.4 µM (active) | AC50 [10]: 10.6 µM (active) | AC50 [2]: 20.5 µM (active)

O=C1OC(c2ccc(O)cc2)(c2ccc(O)cc2)c2ccccc21
AC50 [5]: 1.03 µM (active)

CSc1ccc(Oc2ccc(S(N)(=O)=O)cc2CN(C)C)cc1C
AC50 [1]: 12.5 µM (active) | AC50 [7]: 0.263 µM (active) | AC50 [10]: 5.83 µM (active) | outcome [2]: inactive | AC50 [9]: 25 µM (active)

CN(C)C(=O)NC1(c2ccccc2)CCN(CC[C@@]2(c3ccc(F)c(F)c3)CN(C(=O)c3ccccc3)CCO2)CC1
AC50 [6]: 23.5 µM (active)

CCCCCCC(CCCCCCCCCCC(=O)OCC(COC(C)=O)OC(C)=O)OC(C)=O (stereo not given)
outcome [4]: inactive

CCCCCCCCCCCCCCOS(=O)(=O)O
AC50 [1]: 16.5 µM (active) | AC50 [4]: 5.22 µM (active) | AC50 [10]: 2.99 µM (active) | AC50 [8]: 15.4 µM (active) | outcome [3]: inactive | AC50 [9]: 13.3 µM (active)

CN(C)CCCN1c2ccccc2Sc2ccc(Cl)cc21
AC50 [7]: 1.43 µM (active) | AC50 [4]: 25 µM (active) | AC50 [8]: 17.1 µM (active) | AC50 [2]: 25 µM (active)

CCCCc1nc2cccnc2n1Cc1ccc(-c2ccccc2-c2nnn[nH]2)cc1
outcome [10]: inactive | AC50 [3]: 0.0191 µM (active)

Cc1cc(Cc2ccc(N)c(C)c2)ccc1N
outcome [6]: inactive

NC(=Nc1ccccc1)Nc1ccccc1
AC50 [1]: 11.8 µM (active)

CCC(C)N(C)C(=O)c1cc2ccccc2c(-c2ccccc2Cl)n1 (stereo not given)
AC50 [5]: 6.11 µM (active) | AC50 [6]: 7.37 µM (active) | AC50 [3]: 15.9 µM (active)

CCN(CC)CCOc1ccc(C(=C(Cl)c2ccccc2)c2ccccc2)cc1
AC50 [5]: 11 µM (active) | AC50 [1]: 3.31 µM (active) | AC50 [6]: 11.6 µM (active) [middle of 4 runs] | AC50 [10]: 1.58 µM (active) | AC50 [8]: 18.2 µM (active) | outcome [2]: inactive | AC50 [9]: 17.3 µM (active)

O=C(N[C@@H](c1ccccc1)[C@@H]1CCCCN1)c1cccc(C(F)(F)F)c1Cl
AC50 [1]: 8.16 µM (active) | outcome [2]: inactive | outcome [9]: inactive
